# The list is not random: actives were taken first. Their share in the collection is about 10%.
# FLuc inh-1 – Photinus pyralis luciferase inhibition | purified P. pyralis luciferase, luminescence, biochemical | AID 1347043 | Potency, µM (titrated, usually from 115 µM), most hits filed as inhibitors | 76,000 tested, 2.5% active; further: on the % scale 0 is the no-effect control and ±100 the full control effect; nearly all actives have a fitted effect of over 65% in size
# Target sequence (P08659 whole entry, looked up): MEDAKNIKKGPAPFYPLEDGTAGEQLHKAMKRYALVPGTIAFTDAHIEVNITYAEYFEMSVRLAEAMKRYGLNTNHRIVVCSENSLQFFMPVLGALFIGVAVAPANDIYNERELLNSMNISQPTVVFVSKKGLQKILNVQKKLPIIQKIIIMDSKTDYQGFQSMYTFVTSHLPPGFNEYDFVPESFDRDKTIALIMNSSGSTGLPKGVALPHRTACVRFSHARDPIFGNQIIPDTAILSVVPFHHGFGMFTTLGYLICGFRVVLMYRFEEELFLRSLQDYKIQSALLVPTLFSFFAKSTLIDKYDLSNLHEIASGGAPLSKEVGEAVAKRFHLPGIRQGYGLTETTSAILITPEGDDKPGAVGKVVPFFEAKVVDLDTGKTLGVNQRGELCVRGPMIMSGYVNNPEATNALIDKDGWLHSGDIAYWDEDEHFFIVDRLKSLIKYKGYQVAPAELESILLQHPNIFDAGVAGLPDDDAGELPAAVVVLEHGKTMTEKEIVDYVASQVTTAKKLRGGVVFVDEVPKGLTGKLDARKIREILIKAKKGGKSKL
#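 Purified 10nM P. pyralis luciferase with 10uM D-luciferin and 10uM ATP in 50mM Tris acetate pH 7.5, 10mM Mg acetate, 0.01% Tween-20, 0.05% BSA. qHTS titration; luminescence read by CCD imager.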
# NPR1 antag – antagonists of human natriuretic peptide receptor Npr1. 76,000 tested, 1.6% active. HEK293 hNpr1 GloSensor cGMP, ANP-stimulated luminescence. Potency, µM (titrated, usually from 46.3 µM), for inactives: at the top dose activity change, negative = inhibition, actives largely listed as inhibitors; calls by dose curve; further: on the % scale 0 is the no-effect control and ±100 the full control effect; nearly all actives have a fitted effect of over 60% in size
#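 Compound pre-incubated 30 min at room temperature on GloSensor-loaded HEK293 cells stably carrying hNpr1 and the pGS-40F cGMP biosensor. Stimulation uses hNppA at 0.1 nM final; luminescence is taken at baseline and 20 min post-agonist.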
# HEK293 tox – cytotoxic compounds in HEK 293 cells | 94,000 tested, 6.6% active | HEK 293 viability, ATP luminescence (CellTiter-Glo), 48-72 h | Potency, µM (highest dose often 115 µM), for inactives: at the highest dose activity change, negative = cytotoxicity, actives largely listed as inhibitors; further: on the % scale 0 is the no-effect control and ±100 the full control effect; nearly all actives have a fitted effect of over 60% in size
#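 ATP-coupled CellTiter-Glo luminescence served as viability read-out, recorded 10 min after reagent addition at room temperature. HEK 293 cells, 250 cells/well, had been incubated with pintool-transferred compound for 48 or 72 hr at 37 degree Celsius.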
# 3T3 cytotox – kills NIH 3T3 cells | NIH 3T3 viability, CellTiter-Glo ATP luminescence, 48-72 h | Potency, µM (top dose mostly 96.7 µM), for inactives: at the top dose activity change, negative = cytotoxicity, actives largely listed as inhibitors | 94,000 tested, 4.3% active | AID 1345082; further: on the % scale 0 is the no-effect control and ±100 the full control effect; nearly all actives have a fitted effect of over 55% in size
#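 First NIH 3T3 cells are plated at 400 cells/well; next compound is pinned in; then plates incubate 48 or 72 hr at 37 °C; finally CellTiter-Glo is added and luminescence read after 10 min.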
# GPT2 inhibitor – GPT2 alanine aminotransferase inhibition | Potency, µM (series often up to 57.7 µM), for inactives: top-dose activity change, negative = inhibition, hits mostly inhibitors | Recombinant GPT2, coupled pyruvate oxidase/HRP Amplex Red fluorescence | Q8TD30 | 100,000 tested, 0.25% active; further: on the % scale 0 is the no-effect control and ±100 the full control effect; nearly all actives have a fitted effect of over 60% in size
#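 Inhibition is scored from Amplex Red fluorescence generated when pyruvate oxidase and HRP act on pyruvate released by GPT2. Reactions contain 10ng/uL enzyme, 250uM a-KG and 2mM L-alanine and run 30 min at room temperature.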
# FLuc SDR -ATP – firefly luciferase binding stabilization, ATP absent; AID 1963318; Purified FLuc-C-HiBiT, Nano-Glo HiBiT luminescence, no ATP; shares compounds with FLuc inh-1; 1,300 tested, 7.8% active; Potency, µM (doses to about 32.7 µM), for inactives: at the highest dose activation (signal gain), hits mostly activators; further: nearly all actives have a fitted effect of over 55% in size
# FLuc SDR ATP – firefly luciferase binding stabilization, ATP added. shares compounds with FLuc inh-1. purified FLuc-C-HiBiT + ATP, HiBiT complementation luminescence. Potency, µM (titrated, usually from 32.7 µM), for inactives: top-dose activation (gain of signal), actives largely listed as activators. 1,300 tested, 8.7% active. AID 1963319;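 further: signal reports ligand binding via conformational change of the enzyme rather than luciferase catalysis; % of control where 0% means no effect; nearly all actives have a fitted effect of over 55% in size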
# FLuc inh-2 – inhibitors of firefly luciferase enzymatic activity; AID 1963320; Potency, µM (highest dose often 32.7 µM), for inactives: at the top dose activity change, negative = inhibition, usual class: inhibitors; purified FLuc-C-HiBiT enzyme, luciferin luminescence; shares compounds with FLuc inh-1; 1,300 tested, 42% active; further: on the % scale 0 is the no-effect control and ±100 the full control effect; nearly all actives have a fitted effect of over 70% in size
# Active calls of the source: *; i = inactive; u = inconclusive; x = not tested or not shown; [ ] = remark or other dose. Unless noted, the call rests on the fitted dose curve; in most records, active means well fitted curve in the direction sought with a large enough effect; inconclusive means small, poorly fitted or top-dose-only effect, or another doubt; inactive means no such curve, though single readings can be large; an effect the other way counts as inactive or inconclusive. Potency means the concentration at half of the fitted maximal effect.
SMILES,FLuc inh-1,NPR1 antag,HEK293 tox,3T3 cytotox,GPT2 inhibitor,FLuc SDR -ATP,FLuc SDR ATP,FLuc inh-2
Cc1ccc(NC(=O)Nc2ccc(C)n(CC(=O)NC(C)c3cccnc3)c2=O)cc1 (configuration not stated),1.1µM*,-15%,u,-21%,i,7µM*,u,1.6µM*
COCC(=O)N1CCC2(CC1)NCCc1c2[nH]c2ccccc12,i,2%,2%,-16%,2%,x,x,x
Cc1cc(-c2cc3c(cn2)CN(Cc2cccs2)CCN3)ccn1,6.3µM*,-21%[70.6 µM],89µM*,u,-4%[88.5 µM],32%[49.3 µM],u,11µM*
CC(C)CN1C(=O)c2ccccc2C(C(=O)Nc2ccncc2)C12CCCC2 (configuration not stated),i,-1%,u,-11%,2%,x,x,x
O=C1CCN(S(=O)(=O)c2ccccc2)CCCN(Cc2ccc3[nH]ccc3c2)CCN1,i,1%,-14%,-17%,-7%,x,x,x
COc1ccc(CNC(=O)c2cc3c(n2C)CCN(Cc2ccccc2)C3)cc1OC,i,u,40µM*,-27%,i,x,x,x
O=C(c1cccc(Cl)c1)N1CCN(C(=O)c2nc3cccnc3n(CCc3ccccc3)c2=O)CC1,x,x,u,u,i,x,x,x
Cc1cnc(C2CC2)n1CC1CCCN(C(=O)NCCc2ccccc2)C1 (configuration not stated),x,x,-27%,-16%,i,x,x,x
COc1ccc(CNC(=O)C2CN(C)C(=O)N2)cc1 (configuration not stated),x,x,i,4%[138 µM],i,x,x,x
Cc1c(NC(=O)Cc2ccccc2)cccc1-c1nc2ccccc2s1,x,x,x,x,x,u,17%,u
COCCCn1c(C)cnc1C1CCN(Cc2ccc(F)cc2F)C1 (configuration not stated),i,2%,-26%,-27%,i,x,x,x
CN1CCN(c2ccc(-c3cc4c(ccn4C)c(C(=O)NCC4CCC(=O)N4)n3)cc2)CC1 (configuration not stated),10µM*,1%,40µM*,28µM*,i,18%,12%,u
Clc1ccc(-c2cn3cc(Cc4ccccc4)sc3n2)cc1,x,x,x,x,x,30%,u,0.79µM*
Oc1ccc(-c2nc3ccccn3c2Nc2ccc3c(c2)OCCO3)cc1,x,x,x,x,x,21%,17%,u
COc1ccc(F)cc1-c1cccc(C(=O)NCCNC(C)=O)c1,x,x,-25%[172 µM],u,2%[88.5 µM],x,x,x
O=C(O)c1cccc(-c2noc(-c3ccc(C(F)(F)F)cc3)n2)c1,x,x,x,x,x,7µM*,0.0062µM*,0.0035µM*
CSc1ccc(/C=C/c2nc3ccccc3n2S(=O)(=O)c2ccc(Br)cc2)cc1,x,x,x,x,x,7.9µM*,u,0.7µM*
O=C(NCc1cccnc1)c1nc2cccnc2n(C2CC2)c1=O,x,x,1%[172 µM],-8%[138 µM],i,x,x,x
COc1cccc(Nc2ncc(-c3cccnc3)c3c2OCC3)c1,14µM*,-29%[70.6 µM],100µM*,u,i,21%[49.3 µM],14%[49.3 µM],u
Cc1ccc(C(=O)N2CCC3(CC2)NC(=O)N(c2ccccc2Cl)N3)cc1,i,-2%,u,u,u,x,x,x
CCOc1ccccc1C1NC(=O)N(CC(=O)NCc2ccccc2Cl)C2=C1C(=O)OC2 (configuration not stated),i,-6%,u,u,-32%,x,x,x
CCC(O)c1cc2n(n1)CCN(C(=O)c1cn(-c3ccccc3)nn1)C2 (configuration not stated),i,5%,-6%,-25%,-4%,x,x,x
Cc1ccc(NC(=O)Cn2c(-c3ccccc3)nc(C)cc2=O)cc1,i,-18%,u,u,i,x,x,x
CC(C)(C)c1ccc(C(=O)Nc2ccc([C@H]3OCC(=O)N[C@@H]3CO)cc2)cc1,10µM*,-1%[70.6 µM],u,89µM*,i,27%[49.3 µM],16%[49.3 µM],u
O=C(N[C@H]1[C@H]2CCO[C@H]2[C@@H]1N1CCCC1)c1cc2c(s1)CCCCC2,i,-2%,u,-11%,i,x,x,x
SMILES,FLuc inh-1,NPR1 antag,HEK293 tox,3T3 cytotox,GPT2 inhibitor,FLuc SDR -ATP,FLuc SDR ATP,FLuc inh-2
Cc1ccc(-c2ncc(C(=O)Nc3ccccc3Cl)c(-c3ccncc3)n2)cc1,i,-1%,10%,-3%,i,x,x,x
COc1ccc(C(=O)NC2CCN(C(=O)c3cc4c(=O)[nH]c(C)cn4n3)CC2)cc1,i,-3%,-26%,-8%,i,x,x,x
CN1C[C@H](NCc2ccc(F)cc2)CCC[C@@H](C(=O)N(C)Cc2cccnc2)CC1=O,i,-6%[70.6 µM],u,-13%[174 µM],-3%[88.5 µM],x,x,x
CC1=C[C@@H](CNS(=O)(=O)c2cccc(C#N)c2)[C@H](C(C)C)C[C@H]1CC(=O)NCc1cccnc1,i,-3%,-9%,-6%,u,x,x,x
CC(C)C1=NOC2(CCN(Cc3ccc(Cl)cc3)CC2)C1,x,x,u,-31%,1%,x,x,x
CCOC(=O)C1CCN(C(=O)C2COC3(CCCC(C)C3)N2C(=O)c2ccccc2F)CC1 (configuration not stated),i,-2%,u,-15%,2%,x,x,x
O=C(Nc1ccccc1F)N1CCC(F)(C(=O)NC2CC2)CC1,x,x,i,-6%,-24%,x,x,x
COc1ccc(C(=O)N2CCCC(C(=O)N3CCC(N4Cc5cccn5C4=O)CC3)C2)cc1 (configuration not stated),x,x,u,-16%,i,x,x,x
COc1cc(OC)c(OC)cc1CN1CCc2nc(N3CCOCC3)[nH]c(=O)c2CC1,x,x,-8%,-12%,i,x,x,x
COc1ccc(-c2nc3ccccc3s2)cc1NC(=O)c1cc(OC)c(OC)c(OC)c1,x,x,x,x,x,14%,10%,u
Cc1ccc(-n2nc(C)c([C@H]3C=C[C@@H](OC(=O)N[C@H](C)c4ccccc4)C3)c2C)cc1Cl,i,-19%,u,u,2%,x,x,x
